Inconclusive results are not listed. Calls of active or inactive are those of the source. The calls were made as follows, unless noted: active = hit-call score of the fitted dose curve at least 0.9, where 1 is the maximum; inactive = score below 0.9.
System: not listed separately
Experiment: Tanguay_ZF_120hpf_TR_legacy: (Legacy) Oregon State University Tanguay Lab 120 Hour Post-fertilization zebrafish Assay for Touch Response (AID 2283667; active = hit-call score of the fitted dose curve at least 0.9, where 1 is the maximum)
Conditions: not given
Method in brief: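 Tropical 5D wild-type zebrafish embryos statically exposed to 120 hpf at 28°C, sealed and dark-covered, 0.64% DMSO final; touch response scored as present/absent by brightfield microscopy at 120 hpf. Trimethyltin chloride 5 uM positive control; dead embryos not scored.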

| Compound | AC50 | outcome |
| --- | --- | --- |
| OC12N=C(c3ccccc3)SC1Cc1cc(Cl)ccc12 (stereo unspecified) | 14.9 µM (active) |  |
| COCC(C)OCC(C)OCC(C)O (stereo unspecified) |  | inactive |
| O=C(OCCCCCCOC(=O)c1ccccc1)c1ccccc1 |  | inactive |
| CCCCCc1ccc(N)cc1 |  | inactive |
| CN(C)c1ccc(C(=C2C=CC(=[N+](C)C)C=C2)c2ccc(N(C)C)cc2)cc1 |  | inactive |
| CCN(Cc1cccnc1)C(=O)c1cccc(Cl)c1[C@]1(C)C(=O)N(Cc2ccc(OC)cc2OC)c2ccc(Cl)cc21 |  | inactive |
| CCCOC(=O)c1cc(O)c(O)c(O)c1 |  | inactive |
| CN(C[C@@H](CC[N+]12CCC(C3CCCCC3)(CC1)CC2)c1ccc(Cl)c(Cl)c1)C(=O)c1cc(C(F)(F)F)cc(C(F)(F)F)c1 |  | inactive |
| NCc1cccc(C2CCN(C(=O)c3ccc(C#Cc4ccccc4F)o3)CC2)c1 |  | inactive |
| Cc1ncc(CO)c(CO)c1O |  | inactive |
| CCCCCCCCCCCCO |  | inactive |
| CC(C)(C)c1csc(-c2cc3cc(OCc4ccccc4CC(=O)O)ccc3o2)n1 |  | inactive |
| O=c1c(-c2ccc(O)cc2)coc2cc(O)cc(O)c12 |  | inactive |
| CO[C@H]1/C=C/O[C@@]2(C)Oc3c(C)c(O)c4c(O)c(c(/C=N/N5CCN(C)CC5)c(O)c4c3C2=O)NC(=O)/C(C)=C\C=C\[C@H](C)[C@H](O)[C@@H](C)[C@@H](O)[C@@H](C)[C@H](OC(C)=O)[C@@H]1C |  | inactive |
| Cc1c2ccccc2c(C)c2c1ccc1ccccc12 |  | inactive |
| CC(=O)N1CCN(c2ccc(OC[C@H]3CO[C@](Cn4ccnc4)(c4ccc(Cl)cc4Cl)O3)cc2)CC1 |  | inactive |
| CCOC(=O)O[C@H](C)OC(=O)c1ccc2c(c1)cc(C(=O)NC1CCN(C(C)C)CC1)n2Cc1cc(-c2ccc(Cl)s2)on1 |  | inactive |
| Oc1ccccc1 |  | inactive |
| O=C1O[C@H]([C@@H](O)CO)C(O)=C1O |  | inactive |

| Compound | AC50 | outcome |
| --- | --- | --- |
| Cc1occc1C(=O)Nc1ccc(C(=O)N2CCC(F)(F)/C(=C\C(=O)N3CCC(N4CCCCC4)CC3)c3ccccc32)cc1 |  | inactive |
| CCCCCCCCOC(=O)c1cc(O)c(O)c(O)c1 |  | inactive |
| Oc1ccc2ccccc2c1 | 33.6 µM (active) |  |
| O=C(O)Cc1cc(I)c(Oc2ccc(O)c(I)c2)c(I)c1 |  | inactive |
| CC(C)(c1cc(Br)c(O)c(Br)c1)c1cc(Br)c(O)c(Br)c1 |  | inactive |
| c1ccc2n[nH]nc2c1 |  | inactive |
| COc1cc(C(=O)NC2CCN(C)CC2)ccc1Nc1ncc2c(n1)N(C1CCCC1)CC(F)(F)C(=O)N2C | 36.1 µM (active) |  |
| CC(C)(C)c1cc(/C=C2\SC(N)=NC2=O)cc(C(C)(C)C)c1O |  | inactive |
| O=C(Nc1ccc(Cl)cc1)Nc1ccc(Cl)c(Cl)c1 |  | inactive |
| CCN(CC)C(=O)c1cc(S(=O)(=O)Cc2ccccc2)c(N2CCC(c3ccccc3)CC2)cc1N(CC)CCN(C)C |  | inactive |
| O=C1CCC(C2CCCCC2)CC1 |  | inactive |
| CCO[Si](CCCNC(N)=O)(OCC)OCC |  | inactive |
| O=C1c2ccccc2C(=O)N1CCc1noc(-c2ccc(CN3CCCCCC3)s2)n1 |  | inactive |
| CCN(Cc1cccc(S(=O)(=O)O)c1)c1ccc(C(=C2C=CC(=[N+](CC)Cc3cccc(S(=O)(=O)O)c3)C=C2)c2ccccc2S(=O)(=O)[O-])cc1 |  | inactive |
| C[C@]12CC[C@@H]3c4ccc(O)cc4CC[C@H]3[C@@H]1CC[C@H]2O |  | inactive |
| Cc1cn([C@H]2C[C@H](N=[N+]=[N-])[C@@H](CO)O2)c(=O)[nH]c1=O |  | inactive |
| CCCCCCCCCC(=O)O |  | inactive |
| Cc1cc(F)ccc1-c1cc(N2CC[C@@H](O)[C@H]2CO)ncc1N(C)C(=O)C(C)(C)c1cc(C(F)(F)F)cc(C(F)(F)F)c1 |  | inactive |

Read-out: Cytochrome P450 (CYP24A1_1), CYP24A1 (gene 1591)
Experiment: LTEA_HepaRG_CYP24A1_1: Life Technologies and Expression Analysis (LTEA) Assay for Cytochrome P450 (CYP24A1_1) using HepaRG (AID 2283671)
Conditions: mRNA level, 48 h; actives raise or lower the signal
Protocol: LTEA_HepaRG is a cell based, multiplexed-readout assay that uses HepaRG, a human liver cell line, with measurements taken at 48 hours after chemical dosing on a 96-well plate.LTEA_HepaRG_CYP24A1_1 is one of 102 assay component(s) measured in the LTEA HepaRG cell culture assay. It is a marker of NR mediated metabolism.Data from the assay component LTEA_HepaRG_CYP24A1_1 was analyzed into 1 endpoint. This assay endpoint, LTEA_HepaRG_CYP24A1_1, was analyzed with bidirectional fitting relative to DMSO as the negative control and baseline of activity. Using a type of inducible reporter, measures of mRNA induction for gain or loss-of-signal activity can be used to understand regulation of transcription factor activity. To generalize the intended target to other relatable targets, this assay endpoint is annotated to the cyp intended target family, where the subfamily is xenobiotic metabolism.
A total of 1060 chemcials from the ToxCast library were tested in eight-point concentration-response experiments. Cell culture and cytotoxicity assays were conducted at Thermo Fisher Scientific's Custom Services facility (Madison, WI). A single lot of human HepaRG cells (Thermo Fisher Scientific, Frederick, MD) was used for the cell culture experiments. 96-well format collagen type I coated plates of human HepaRG cells were prepared using established methods. Briefly, cryopreserved HepaRG cells were thawed, plated at a density of approximately 100,000 cells/well in HepaRG Thaw, Plate, and General Purpose media (HPRG770, Thermo Fisher Scientific), and incubated for 48 hours. 0.5% DMSO was selected as vehicle control to balance the requisite need of DMSO in HepaRG cultures to maintain differentiation (for example, baseline metabolism, proportions of hepatocytes vs. cholangiocytes), while enabling further hepatic receptor pathway activation (for example, PXR and CAR) in response to chemical exposure. 48 hours after plating, the culture medium was replaced with HepaRG Serum-Free Incudtion Media. Cells were exposed to each test chemical in duplicate and maintained in CO2 incubators for another 48 hours. Chemical plates were thawed to room temperature and 200x concentrations of treatment groups were prepared. 8-point conentration-reponse curves were made with the highest exposure at 100 uM, followed by half-log dilutions, all in 0.5% DMSO. Each test plate contained variouse controls, induction positive controls (1mM phenobarbital), cytotoxicity positive controls ([…] aflatoxin B1), vehicle controls (0.5% DMSO), and total lysis controls (0.5% DMSO). Cell morphology images were taken using an Essen IncuCyte FLR automated microscope, with six 96-well plates imaged in about 24 minutes. Images were captured and exported and JPEG files. Spent culture media was transfered to black-well plates for the LDH assay, and remaining media was sorted at -80 C for later use. Cells were treated with RLT buffer and frozen until shipped for gene expression analysis. Total RNA was isolated from the cell suspension in 75 uL of Buffer RLT (Qiagen, Germantown, MD 20874) by Quintiles/Expression Analysis (Durham, NC) using a custom isolation procedure. Total RNA from each plate well was transferred to a preamplification plate. Fluidigm's 96.96 Dynamic ArrayTM (Fluidigm, Amsterdam, the Netherlands) technology was used for gene expression analyses by quantitative reverse transcription polymerase chain reaction (qRT-PCR, performed by Quintiles/Expression Analysis, Durham, NC)89. Standard TaqManTM Assays (Applied Biosystems/ThermoFisher Scientific, Foster City, CA) were used to assess the expression of 93 genes selected based on their selectivity and sensitivity to important hepatic receptors known to be modulated by environmental chemicals; importance in human hepatocyte functionality; and hepatotoxicity. […]

| Compound | outcome |
| --- | --- |
| CCCOC(=O)c1cc(O)c(O)c(O)c1 | inactive |
| CCCCCCCCCCCCO | inactive |
| CC(C)(C)c1csc(-c2cc3cc(OCc4ccccc4CC(=O)O)ccc3o2)n1 | inactive |
| Cc1occc1C(=O)Nc1ccc(C(=O)N2CCC(F)(F)/C(=C\C(=O)N3CCC(N4CCCCC4)CC3)c3ccccc32)cc1 | inactive |
| CCN(CC)C(=O)c1cc(S(=O)(=O)Cc2ccccc2)c(N2CCC(c3ccccc3)CC2)cc1N(CC)CCN(C)C | inactive |
| O=C1c2ccccc2C(=O)N1CCc1noc(-c2ccc(CN3CCCCCC3)s2)n1 | inactive |
| C[C@]12CC[C@@H]3c4ccc(O)cc4CC[C@H]3[C@@H]1CC[C@H]2O | inactive |

System: not listed separately
Experiment: CCTE_Padilla_ZF_144hpf_TERATOSCORE: (Legacy) CCTE's 144 Hour Post-fertilization zebrafish Assay Teratoscore, Padilla Lab (AID 2283679);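 as to AC50: zebrafish embryos with chorions exposed by immersion from 6-8 hpf to 5 dpf with daily renewal; teratogenicity score from eye scoring of death hatching and malformations at 144 hpf; higher score means more developmental defects relative to DMSO baseline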
Conditions: not given
Method in brief: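 Larvae scored by eye at 144 hpf for death, hatching and malformations after a day in clean Hanks'. Before that, daily-renewed exposure at 80 uM (0.4% DMSO, 26C) from roughly 6-8 hpf through 5 dpf, 4 embryos per chemical.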

| Compound | AC50 | outcome |
| --- | --- | --- |
| O=C(OCCCCCCOC(=O)c1ccccc1)c1ccccc1 | 12.9 µM (active) |  |
| CCCCCc1ccc(N)cc1 | 65.9 µM (active) |  |
| CN(C)c1ccc(C(=C2C=CC(=[N+](C)C)C=C2)c2ccc(N(C)C)cc2)cc1 | 0.477 µM (active) |  |
| CCN(Cc1cccnc1)C(=O)c1cccc(Cl)c1[C@]1(C)C(=O)N(Cc2ccc(OC)cc2OC)c2ccc(Cl)cc21 | 5.26 µM (active) |  |
| CN(C[C@@H](CC[N+]12CCC(C3CCCCC3)(CC1)CC2)c1ccc(Cl)c(Cl)c1)C(=O)c1cc(C(F)(F)F)cc(C(F)(F)F)c1 | 4.91 µM (active) |  |
| NCc1cccc(C2CCN(C(=O)c3ccc(C#Cc4ccccc4F)o3)CC2)c1 | 14.5 µM (active) |  |
| Cc1ncc(CO)c(CO)c1O |  | inactive |
| CCCCCCCCCCCCO | 62.8 µM (active) |  |
| CC(C)(C)c1csc(-c2cc3cc(OCc4ccccc4CC(=O)O)ccc3o2)n1 | 1.71 µM (active) |  |
| O=c1c(-c2ccc(O)cc2)coc2cc(O)cc(O)c12 | 24.5 µM (active) |  |
| Cc1c2ccccc2c(C)c2c1ccc1ccccc12 | 4.42 µM (active) |  |
| CC(=O)N1CCN(c2ccc(OC[C@H]3CO[C@](Cn4ccnc4)(c4ccc(Cl)cc4Cl)O3)cc2)CC1 | 14.3 µM (active) |  |
| CCOC(=O)O[C@H](C)OC(=O)c1ccc2c(c1)cc(C(=O)NC1CCN(C(C)C)CC1)n2Cc1cc(-c2ccc(Cl)s2)on1 | 4.27 µM (active) |  |
| O=C1O[C@H]([C@@H](O)CO)C(O)=C1O |  | inactive |
| Cc1occc1C(=O)Nc1ccc(C(=O)N2CCC(F)(F)/C(=C\C(=O)N3CCC(N4CCCCC4)CC3)c3ccccc32)cc1 |  | inactive |
| CC/C(=C(/CC)c1ccc(O)cc1)c1ccc(O)cc1 | 5.03 µM (active) |  |

| Compound | AC50 | outcome |
| --- | --- | --- |
| CCCCCCCCOC(=O)c1cc(O)c(O)c(O)c1 | 1.43 µM (active) |  |
| Oc1ccc2ccccc2c1 | 57.1 µM (active) |  |
| O=C(O)Cc1cc(I)c(Oc2ccc(O)c(I)c2)c(I)c1 | 0.101 µM (active) |  |
| CC(C)(c1cc(Br)c(O)c(Br)c1)c1cc(Br)c(O)c(Br)c1 | 4.24 µM (active) |  |
| c1ccc2n[nH]nc2c1 |  | inactive |
| COc1cc(C(=O)NC2CCN(C)CC2)ccc1Nc1ncc2c(n1)N(C1CCCC1)CC(F)(F)C(=O)N2C | 24.1 µM (active) |  |
| CC(C)(C)c1cc(/C=C2\SC(N)=NC2=O)cc(C(C)(C)C)c1O | 4.17 µM (active) |  |
| O=C(Nc1ccc(Cl)cc1)Nc1ccc(Cl)c(Cl)c1 | 5.19 µM (active) |  |
| CCN(CC)C(=O)c1cc(S(=O)(=O)Cc2ccccc2)c(N2CCC(c3ccccc3)CC2)cc1N(CC)CCN(C)C | 20.7 µM (active) |  |
| O=C1CCC(C2CCCCC2)CC1 | 60.4 µM (active) |  |
| O=C1c2ccccc2C(=O)N1CCc1noc(-c2ccc(CN3CCCCCC3)s2)n1 | 20.2 µM (active) |  |
| CCN(Cc1cccc(S(=O)(=O)O)c1)c1ccc(C(=C2C=CC(=[N+](CC)Cc3cccc(S(=O)(=O)O)c3)C=C2)c2ccccc2S(=O)(=O)[O-])cc1 |  | inactive |
| C[C@]12CC[C@@H]3c4ccc(O)cc4CC[C@H]3[C@@H]1CC[C@H]2O | 15 µM (active) |  |
| Cc1cn([C@H]2C[C@H](N=[N+]=[N-])[C@@H](CO)O2)c(=O)[nH]c1=O |  | inactive |
| CCCCCCCCCC(=O)O | 65.8 µM (active) |  |
| Cc1cc(F)ccc1-c1cc(N2CC[C@@H](O)[C@H]2CO)ncc1N(C)C(=O)C(C)(C)c1cc(C(F)(F)F)cc(C(F)(F)F)c1 | 4.05 µM (active) |  |

From PubChem BioAssay (EPA / NIEHS)
